“And” between values parts separate entries of the source, which are not always exact repeats. Equal entries are not always repeated. Results filed as inconclusive are left out. Values without a mark were called inactive. The source made the active and inactive calls. Calls come from the whole dose curve; as a rule, active = well fitted activation curve with a large enough effect in the repeat runs; inconclusive = weak or mixed curves, or effect the other way; inactive = no such curve, though single readings can be large or run the other way.
% is set by controls: 0 for no effect and ±100 for the full control effect; potency is the fitted concentration of half-maximal effect.

The experiment in a line: qHTS assay to identify small molecule agonists of the retinoic acid receptor (RAR) signaling pathway (AID 1159553). Particulars: C3RL4 RARE luciferase reporter, agonist, 6 h; series mostly up to 73.3 µM; activation: at the top concentration. From the text: National Center for Advancing Translational Sciences [NCATS] NIH Chemical Genomics Center [NCGC] U.S. Environmental Protection Agency [EPA] National Institutes of Environmental Health Sciences [NIEHS] National Toxicology Program [NTP] Assay overview: All-trans Retinoic acid (atRA) is the potent natural metabolite of retinol and plays an important role in normal embryonic development and maintenance of cellular phenotype in adult animals. atRA is the activating ligand for the retinoic acid receptors (RARs) which form heterodimers with retinoid X receptors (RXRs) on the retinoic acid response element (RARE). Through activation of the RAR/RXRs nuclear receptors, atRA regulates the transcription of a large number of protein-coding genes and regulatory RNAs. Intracellular levels of atRA are controlled by the retinol signaling pathway (RSP) that regulates the biosynthesis and catabolism of atRA to maintain physiological levels. Chemicals that interfere with the RSP can cause abnormal intracellular levels of atRA and therefore are potential developmental toxicants. To assess compounds for the potential adverse effect on embryonic development through interfering with retinol signaling, a cell-based RARE luciferase reporter gene assay was used. C3RL4 cell line (OARSA/CFSAN/FDA, Laurel, MD) was used to screen Tox21 10K compound library for identifying activators of the RSP.
Assay Protocol Summary: C3RL4 cells were seeded at 1,000/well in 5 uL of assay medium into white solid 1,536-well tissue culture plates (Greiner Bio-One North America Inc. Monroe, NC) using a Multidrop Combi (Thermo Scientific, Waltham, MA) dispenser. After incubation at 37 C and 5% CO2 for an overnight, 23 nL of compounds dissolved in DMSO, positive control or DMSO only were transferred by a Pintool station (Kalypsys, San Diego, CA). After 6 hr incubation at 37 C and 5% CO2, 5 uL of Amplite Luciferase reagent (AAT Bioquest Inc. Sunnyvale, CA) was added to each assay plate using a Flying Reagent Dispenser (FRD) (Aurora Discovery, San Diego, CA). Luminescence was quantified on a ViewLux plate reader (PerkinElmer, Waltham, MA) after 30 min incubation at room temperature.
(In general: In qHTS, concentration-response curves come from the screen itself.)
Consider `COc1ccc(OC)c(CC(C)N)c1` (stereo not given), for which the “activation” value was -2.9% [at 94.8 µM].

`ClC1=C(Cl)C2(Cl)C3C(Cl)C=CC3C1(Cl)C2(Cl)Cl` (stereo not given): the “activation” value is -0.397% [at 94.8 µM].

As to `N#CNC#N`, the “activation” value was -0.001% [at 94.8 µM]. Still for that read-out and setting: for `CC(C)OS(C)(=O)=O` the value was -0.904% [at 94.8 µM]. The same measure, in the same setting: then `CC(C)(C)OO`, with 1.94%.

Turning to `NNC(=O)c1ccccc1`, the Potency was 1.77 µM (active).

Consider `c1ccc2c(c1)[nH]c1cnccc12`, for which the “activation” value was -5.01%. Turning to `ClC(Cl)=C(c1ccc(Cl)cc1)c1ccc(Cl)cc1`, the Potency entry was “inactive”. Consider `CCCN(CCC)CCc1c[nH]c2ccccc12`, for which the “activation” value is -33.7%. On the same count and under the same terms, then `Clc1ccc(-c2ccc(Cl)c(Cl)c2Cl)c(Cl)c1Cl`, with 0.55%; and `CCCCCCCCCCCCCN1CC(C)OC(C)C1` (stereo not given), with 0.309%; and `Oc1ccc(C(=C(Cl)Cl)c2ccc(O)cc2)cc1`, with -6.13%. Turning to `Nc1ccccc1C(=O)Oc1ccc2ccccc2c1`, the Potency is 0.193 µM (active). Regarding `O=c1[nH]c2ccccc2n1C1CCN(CCCC(c2ccc(F)cc2)c2ccc(F)cc2)CC1`, the “activation” value is 0.77%. The same measure, in the same setting: then `CC1(C)CC/C(=C/c2ccc(Cl)cc2)C1(O)Cn1cncn1` (stereo not given), with -23.5%; and `CCOCn1c(-c2ccc(Cl)cc2)c(C#N)c(Br)c1C(F)(F)F`, with 0.424%; and `C[C@]12Cc3nonc3C[C@@H]1CC[C@@H]1[C@@H]2CC[C@@]2(C)[C@H]1CC[C@]2(C)O`, with -12.3%. Still for that read-out and setting: then `CCCCCCCCCBr`, with -1.6% [at 94.8 µM]; and `Cc1cc(C)cc(OP(=O)(Oc2cc(C)cc(C)c2)Oc2cc(C)cc(C)c2)c1`, with -5.64% [at 94.8 µM]; and `O=C(CCCN1CCC2(CC1)C(=O)NCN2c1ccccc1)c1ccc(F)cc1`, with -12.6%. On the same count and under the same terms, then `CCOP(=O)(NC(C)C)Oc1ccc(SC)c(C)c1` (stereo not given), with 6.83%. In the case of `CCCN(CC)CC1COC2(CCC(C(C)(C)C)CC2)O1` (stereo not given), the “activation” value is -2.59%.

Turning to `CN(C)C1CSSSC1`, the “activation” value was 0.0603%. The same measure, in the same setting: for `O=C(O)C1C2CCC(O2)C1C(=O)O` (stereo not given) the value was -8.27%. For `CC(=O)C(Cl)(Cl)Cl`, the “activation” value was -7.7%. In the case of `O=C1NCN(c2ccccc2)C12CCN(CC1COc3ccccc3O1)CC2` (stereo not given), the “activation” value is -4.46%.

For the molecule `Fc1cccc(Cl)c1CCl`, the “activation” value is 0.75%. Same read-out and setting: then `Cn1cc(C2=C(c3cn(C4CCN(Cc5ccccn5)CC4)c4ccccc34)C(=O)NC2=O)c2ccccc21`, with -0.954%; and `Oc1c(Br)c(Br)c(Br)c(Br)c1Br`, with -5.08% [at 94.8 µM]; and `CCOP(=S)(OCC)OC(Cl)C(Cl)(Cl)Cl` (stereo not given), with -4.34%. On to `Cc1cc(N=Nc2ccccc2C)ccc1N`, for which the Potency is 864 nM (active) and 1.22 µM (active).

Turning to `C[C@@H]1O[C@@H](O[C@H]2C[C@@H](O)[C@]3(CO)[C@H]4[C@H](O)C[C@]5(C)[C@@H](C6=CC(=O)OC6)CC[C@]5(O)[C@@H]4CC[C@]3(O)C2)[C@H](O)[C@H](O)[C@H]1O`, the Potency result was “inactive”. As to `COP(=S)(OC)Oc1cc(Cl)c(Br)cc1Cl`, the “activation” value was -4.16%.

In the case of `CN(C)[C@@H]1C(=O)C(C(N)=O)=C(O)[C@@]2(O)C(=O)C3=C(O)c4c(O)ccc(Cl)c4[C@@](C)(O)[C@H]3C[C@@H]12`, the “activation” value was -8.54%. On the same count and under the same terms, for `Clc1ccc(CCC(Cn2ccnc2)Sc2c(Cl)cccc2Cl)cc1` (stereo not given) the value was -0.612%; for `COc1ccc(/C(=C/C(=O)N2CCOCC2)c2ccc(Cl)cc2)cc1OC`, -6.72%; for `C[C@H]1CC[C@@H]2[C@@H](C)[C@H]3[C@H](C[C@H]4[C@@H]5CC=C6CC(O[C@@H]7O[C@H](CO)[C@H](O)[C@H](O[C@@H]8O[C@H](CO)[C@@H](O)[C@H](O)[C@H]8O)[C@H]7O[C@H]7O[C@@H](C)[C@H](O)[C@@H](O)[C@H]7O)CC[C@]6(C)[C@H]5CC[C@]34C)N2C1` (stereo not given in full), 0.541% [at 94.8 µM].

`O=[N+]([O-])c1ccc2ccc3cccc4ccc1c2c34`: the “activation” value is -0.18%. Still for that read-out and setting: then `FC(Cl)(Cl)Cl`, with -0.0564%. Same read-out and setting: for `BrC(Br)C(Br)(Br)Br` the value was -9.63% [at 94.8 µM].

Values taken from PubChem BioAssay (Tox21).
